These results are taken from PubChem BioAssay (NCI).

This is part of a sample that, as a whole, favours compounds with a hit. Of some 83,000 tested, about 20% had one in any assay.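 Negative percent growth values reflect cell death: -40 means 40% of the cells present at the start died, and -100 means all died.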 A number with no mark means an inactive call. Activity calls are given as the source filed them. The calls were made as follows: active = growth percent below 10; inactive = the rest.

What all share (test): NCI-60 one-dose screen, 48 h (100 = growth as untreated, 0 = no growth, -100 = all killed)
Holding throughout (conditions): 10 µM unless noted

The subject of test [1] is SK-MEL-2 melanoma.
The subject of test [2] is EKVX NSCLC.
Test [3] deals with SN12C renal.
Test [4] relates to UO-31 renal.
Test [5] relates to TK-10 renal.
Test [6] relates to ACHN renal.
In test [7] the test system is A498 renal.
Test [8] concerns CCRF-CEM leukemia.
Test [9] deals with MOLT-4 leukemia.
Test [10] deals with SR leukemia.

For the molecule `COc1cc(NC(=O)c2cc(O)c(C/C=C(\C)CCC=C(C)C)c(O)c2)cc2c1O[C@]1(C)CC[C@@H](O)C(C)(C)[C@H]1C2`, the growth in [1] is -5.49% (active); in [2], 26.1%; in test [3] it was 20.5%; in test [4], -21.5% (active); in test [5], 56.1%; in [6], 4.47% (active). In addition, the growth in test [7] is -29.2% (active); in [8] it was 6.24% (active); in [9], 0.564% (active); in test [10] it was -1.71% (active).
As to `CCOC(=O)c1ccc(Nc2ncnc3ccc(NC(=O)c4ccccc4)cc23)cc1`, the growth was 86.6% in test [1]; 80.3% in [2]; 102% in [3]; 72.6% in [4]; 65.4% in test [5]; 93.5% in [6]. Besides, the growth was 106% in test [7], 91.2% in test [8], 63.8% in [9] and 73.8% in test [10].
For `CCOC(=O)/C(=C/c1c(-c2ccccc2)[nH]c2ccccc12)C(=O)c1ccc(Cl)cc1`, the growth in [1] is 61.8%; in test [2] it was 30.6%; in test [3], 56%; in [4], 57.9%; in [5], 82.2%; in test [6], 19.3%. Also, the growth in test [7] was 73.7%; in [8] it was 14.5%; in test [9] it was 1.71% (active); in [10], 9.07% (active).
For `CC(/C=C/c1ccccc1)=N/NC(=O)c1ccncc1`, the growth was 106% in [1]; 107% in test [2]; 99.8% in [3]; 89% in test [4]; 105% in test [5]; 111% in [6]. For the same molecule, the growth in test [7] is 95%; in test [8], 92.5%; in test [9], 92.2%; in test [10] it was 88.9%.
Consider `C=C1C(=O)O[C@H]2[C@H]1CCC(/C=N/c1ncc(Br)cc1N)=C\CC[C@@]1(C)O[C@@H]21`, for which the growth in test [1] is 46.6%; in test [2] it was 29%; in test [3], -24.8% (active); in test [4], -72.3% (active); in [5], -4.72% (active); in test [6] it was 2.47% (active). Besides, the growth in [7] is 78%; in test [8], 0.102% (active); in test [9] it was -3.09% (active); in [10] it was -3.64% (active).
Consider `CCCn1c2cc(OCc3cn(-c4ccc(Cl)cc4)nn3)ccc2c2ccnc(C)c21`, for which the growth in test [1] is 87%; in test [2], 80.1%; in [3], 34.2%; in test [4] it was 46.4%; in [5], 113%; in [6] it was 34.3%. Besides, the growth in test [7] is 76.2%; in test [8], 56.8%; in test [9], 57.1%; in test [10], -32.4% (active).
As to `CC(=O)Nc1nc2c(c(N)c1C#N)C(c1cccc(Cl)c1)C1=C(CCCC1=O)N2c1sc2c(c1C#N)CCCC2` (stereo not given), the growth is 55.5% in test [1]; 35.9% in [2]; 52.3% in test [3]; 37.1% in [4]; 44.5% in test [5]; 53.3% in [6]. For the same molecule, the growth in [7] is 62.4%; in [8], 50.4%; in test [9] it was 12.6%; in test [10] it was 26%.
As for `COc1ccc2c(c1)Oc1nc(N)c(C#N)c(N)c1C2Sc1ccc(SC)cc1` (stereo not given), the growth in [1] is -25.6% (active); in test [2], 32.6%; in [3] it was 21.7%; in [4] it was 5.13% (active); in test [5], -16.4% (active); in [6] it was -66.3% (active). Besides, the growth in test [7] is 95.4%; in test [8] it was -2.59% (active); in test [9], 0.548% (active); in test [10], -17.5% (active).
On to `CC1CCCN(CCCCCOc2ccc3oc4ccccc4c(=O)c3c2)C1` (stereo not given), for which the growth was 82.3% in test [1]; 84% in test [2]; 64.3% in test [3]; 61.2% in test [4]; 82.3% in [5]; 98.9% in test [6]. The growth in [7] was 75.9%; in test [8], 70.9%; in test [9], 49%; in test [10], 36.4%.
For the molecule `CCCn1c2cc(OCc3cn(-c4ccc(Br)cc4)nn3)ccc2c2ccnc(C)c21`, the growth was 70.6% in test [1]; 82.7% in [2]; 17.5% in [3]; 23.4% in [4]; 85.9% in [5]; 17.4% in test [6]. Moreover, the growth in test [7] is 77.8%; in test [8], 13.1%; in [9], 45.6%; in test [10] it was -15.2% (active).
`COc1ccc(-n2cc(-c3ccc(Cl)c(Cl)c3)[nH]c2=O)cc1OC`: the growth in test [1] is 97.7%; in test [2], 93.6%; in test [3], 102%; in [4] it was 95%; in test [5], 96.6%; in test [6], 105%. Also, the growth in [7] was 79.3%; in test [8] it was 3.68% (active); in [9], 144%; in test [10] it was 40.1%.
Consider `COC(=O)c1ccc2c(c1)NC(=O)[C@@H]1CCCN21`, for which the growth in test [1] is 95%; in test [2], 94.1%; in [3], 101%; in test [4], 88.1%; in test [5] it was 127%; in [6], 103%. Besides, the growth was 90.4% in [7], 99.5% in test [8], 84.1% in [9] and 81.5% in [10].
As for `Cc1ccc(SC2c3ccc(C)cc3Oc3nc(N)c(C#N)c(N)c32)cc1` (stereo not given), the growth in [1] was 65.3%; in test [2], 59.8%; in test [3], 79.9%; in test [4] it was 48.5%; in test [5] it was 69.3%; in test [6], 68.1%. Moreover, the growth is 106% in test [7], 7.82% (active) in test [8], 7.29% (active) in test [9] and -11.8% (active) in test [10].
For `S=C(Nc1ccccc1)c1ccccn1`, the growth is 103% in [1]; 93.1% in test [2]; 85.9% in test [3]; 57% in test [4]; 109% in test [5]; 93.5% in test [6]. The growth in test [7] was 91.4%; in [8] it was 37.5%; in [9], 80%; in [10] it was 56.1%.
Regarding `Cc1ccc(-c2nc(C#N)c(S(=O)(=O)N(C)CCO)o2)cc1`, the growth in [1] is 80.4%; in test [2], 107%; in test [3] it was 51%; in test [4], 78.4%; in [5], 116%; in [6] it was 60.7%. Moreover, the growth was 114% in test [7], 2.67% (active) in [8], 7.32% (active) in [9] and 10.8% in test [10].
As for `Cc1nc2sc(C(=O)Nc3cccc4ccccc34)c(N)c2cc1C(C)O` (stereo not given), the growth was 36.5% in test [1]; 36.7% in test [2]; 36% in [3]; 48.6% in test [4]; 75.2% in [5]; 42.8% in test [6]. In addition, the growth in test [7] is 24.2%; in test [8] it was 9.13% (active); in [9] it was 13.3%; in test [10] it was 12.3%.
As for `O=C1NN(c2ccccc2)C(c2ccc(Cl)cc2)N2CCC[C@H]12` (stereo not given in full), the growth in test [1] is 107%; in test [2], 94.8%; in test [3], 105%; in [4] it was 85.3%; in test [5], 111%; in [6], 106%. Also, the growth was 84.5% in [7], 107% in test [8], 99.5% in test [9] and 111% in [10].
For `O=C(C[n+]1cccc2cc(Cl)ccc21)c1ccc2c(c1)CCCC2`, the growth was 28.3% in test [1]; 44.7% in [2]; 10.1% in test [3]; 91.4% in test [4]; 62% in test [5]; 86.2% in test [6]. The growth was 74% in [7], 16% in [8], 1.84% (active) in test [9] and 19% in [10].
With `C#Cc1ccccc1NC(=O)c1sc2nc3c(cc2c1N)CCCCC3`, the growth was 101% in [1]; 84.8% in test [2]; 98.2% in test [3]; 85.4% in test [4]; 117% in test [5]; 101% in test [6]. Moreover, the growth is 94.1% in [7], 93.8% in test [8], 94.5% in test [9] and 81.2% in [10].
For the molecule `COc1cc(C2=NN(c3ccccc3)C(c3cccc(Nc4ccnc5cc(C(F)(F)F)ccc45)c3)C2)cc(OC)c1OC` (stereo not given), the growth in test [1] is 86.6%; in [2] it was 85.2%; in test [3] it was 97.1%; in [4], 61.4%; in test [5] it was 78.2%; in test [6], 95.2%. Moreover, the growth in test [7] was 89.9%; in test [8] it was 84.1%; in [9], 65.3%; in test [10] it was 56.9%.
For `C=C1C(=O)O[C@H]2[C@H]1CC/C(COC(=O)n1ccnc1)=C\CC[C@@]1(C)O[C@@H]21`, the growth was 89.4% in test [1]; 80.9% in test [2]; 96.2% in test [3]; 73.3% in test [4]; 94.7% in [5]; 82.8% in test [6]. Further, the growth in [7] was 125%; in [8] it was 74.3%; in [9] it was 83.4%; in test [10], 77.5%.
